Rce1 inhib: inhibitors of yeast Ras-converting enzyme. AID 2563. calls only. yeast membranes, quenched prenylated peptide cleavage fluorescence. Q03530. hit rate 0.27% among 290,000;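 active = fall in fluorescence gain of 50% or more versus controls, with final raw signal at or below 3038400; inconclusive = same 50% fall but final raw signal above 3038400; inactive = fall in fluorescence gain under 50%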;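 note: plate controls were neutral control wells for no effect and wells lacking membranes for full effect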
GRK2 inh: inhibitors of human GRK2 displacing RNA aptamer; bead flow cytometry, FAM-aptamer displacement from GRK2; AID 488847; inhibition of aptamer binding, % at 10 µM; hit rate 0.59% among 330,000; P25098;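 active = inhibition of aptamer binding above 40%, roughly 3 SD of noise, on plates passing a quality check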;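 note: median bead fluorescence of bound FAM aptamer so fluorescent compounds give negative values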
ALR inh: inhibitors of human sulfhydryl oxidase ALR; P55789; purified ALR, DTT oxidation, H2O2 HRP-luminol luminescence; inhibition, % (no concentration beside the values); hit rate 3.8% among 290,000;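 active = mean replicate inhibition above about 79%, with every replicate also reaching it, limit read from the data; inconclusive = only one of the two criteria met; inactive = mean below limit and not every replicate reaching it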
HDAC3 inhib: inhibitors of human histone deacetylase 3. AID 2718. recombinant HDAC3, fluorogenic peptide/trypsin coupled, fluorescence. hit rate 0.15% among 320,000. inhibition, % at 8.3 µM; in the data active = inhibition above about 26%, passing the limit was not always enough; inconclusive = no clear call, values can overlap the other calls
Target sequence (O15379 whole entry, looked up): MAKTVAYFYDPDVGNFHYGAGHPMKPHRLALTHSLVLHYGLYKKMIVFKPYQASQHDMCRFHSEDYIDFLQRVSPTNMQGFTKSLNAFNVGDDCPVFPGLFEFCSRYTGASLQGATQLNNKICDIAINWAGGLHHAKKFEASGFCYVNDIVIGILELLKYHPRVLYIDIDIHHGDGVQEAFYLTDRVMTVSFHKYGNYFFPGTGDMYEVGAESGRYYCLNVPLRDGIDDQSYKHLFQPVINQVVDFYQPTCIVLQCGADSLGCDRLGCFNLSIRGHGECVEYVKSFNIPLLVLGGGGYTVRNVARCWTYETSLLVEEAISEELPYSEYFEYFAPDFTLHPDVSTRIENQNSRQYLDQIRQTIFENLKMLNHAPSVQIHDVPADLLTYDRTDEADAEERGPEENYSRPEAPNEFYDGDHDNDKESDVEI
Rtt109 HAT inh: inhibitors of Candida albicans Rtt109/Vps75 histone acetyltransferase. purified Rtt109/Vps75, ThioGlo CoA-SH fluorescence, 4 h. inhibition, % at 34.9 µM. hit rate 0.16% among 330,000. AID 540336;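 active = inhibition of at least 50% in every replicate; inconclusive = best replicate reaches 50% inhibition but some replicates fall short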
Efflux pump mplx: inhibitors of Candida antifungal efflux pumps expressed in yeast. S. cerevisiae Candida pump triplex, Nile Red efflux. hit rate 0.44% among 330,000. AID 485275. inhibition, % at 10 µM;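 active = plate passing quality check with inhibition over a set limit, or well fluorescence over plate mean plus 4 SD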;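 note: Nile Red retained in pooled yeast measured as flow cytometry median fluorescence; 0% = buffer negative control and 100% = Enniatin B positive control; higher means more Nile Red kept so more efflux inhibition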
Cmpd fluor yeast: compound fluorescence in yeast efflux pump counter-screen | shares compounds with Efflux pump mplx | S. cerevisiae AD/pABC3, flow cytometry | fluorescence ratio to DMSO, % at 10 µM | hit rate 4% among 1,700;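 active = fluorescence ratio to DMSO above its plate's cutoff, the plate mean ratio plus 5 SD, cut at about 210% in these data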;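 note: unstained yeast with no Nile Red so the signal is compound autofluorescence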
Mdr1 pump inh: inhibitors of Candida albicans Mdr1 efflux pump; hit rate 1% among 1,700; S. cerevisiae AD/CaMDR1, Nile Red efflux, flow cytometry; shares compounds with Efflux pump mplx; inhibition, % at 10 µM; in the data active = inhibition above about 26%;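 note: 0% = DMSO vehicle and 100% = reference inhibitor; higher means more Nile Red retained so more efflux inhibition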
Cdr2 pump inh: Candida Cdr2 efflux pump inhibition. shares compounds with Efflux pump mplx. S. cerevisiae AD/CaCDR2, Nile Red retention, flow cytometry. Nile Red retention ratio vs DMSO, % at 10 µM. hit rate 4% among 1,700; in the data active = Nile Red retention ratio vs DMSO above about 190%;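 note: higher ratio means more blocking of Cdr2 efflux of the dye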
Cdr1 pump inh: Candida Cdr1 efflux pump inhibition; shares compounds with Efflux pump mplx; S. cerevisiae AD/CaCDR1, Nile Red efflux, flow cytometry; inhibition, % at 10 µM; hit rate 1% among 1,700; AID 588522;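 active = inhibition above the screen-wide mean plus twice its standard deviation, cut at about 32% in these data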
The depositor's hits bear a star; i = inactive; ? = inconclusive; nt = no result given. Hits are enriched below; roughly 4.5% of the tested compounds scored in any of these assays.

SMILES	Rce1 inhib	GRK2 inh	ALR inh	HDAC3 inhib	Rtt109 HAT inh	Efflux pump mplx	Cmpd fluor yeast	Mdr1 pump inh	Cdr2 pump inh	Cdr1 pump inh
CC1(C)CC(NC(=O)C23CCC(C)(C2Br)C3(C)C)CC(C)(C)N1 (centres undefined)	i	0	nt	-1	3	0	nt	nt	nt	nt
C=CCn1c(=O)c2ccccc2n2c(SCC(=O)Nc3sc(C)c(CC)c3C(=O)OCC)nnc12	i	0	-7	-3	-7	0.5*	99	0	116	0
Cc1[nH]c2ccccc2c1C(=O)C(C)OC(=O)c1ccc([N+](=O)[O-])o1 (centres undefined)	i	1	-18	1	-4	0.4*	88	0	104	0
O=C(COC(=O)c1cc[n+]([O-])cc1)Nc1ccc(Br)cc1	nt	0	-1	2	11	0	nt	nt	nt	nt
CC1CCCCN1C(=O)C1COc2ccccc2O1 (centres undefined)	i	0	4	-3	5	0	nt	nt	nt	nt
CCOc1ccccc1CN1CCC(n2nccc2NC(=O)C2CCCC2)CC1	i	0	-2	0	17	0	nt	nt	nt	nt
CN(C)CCN(C(=O)CCS(=O)(=O)c1ccccc1)c1nc2c(F)cccc2s1	i	0	20	-5	-1	0	nt	nt	nt	nt
O=C(NCCCC1CCCC1)C1CCC(=O)N(Cc2ccc(Cl)cc2)C1 (centres undefined)	i	5	5	-1	21	6.4*	98	0	97	0
CCOC(=O)N1CCN(C(=O)CS(=O)(=O)Cc2nc(-c3ccccc3C)oc2C)CC1	i	1	-5	-1	-6	0	nt	nt	nt	nt
Fc1ccc(-c2csc(-c3ccncc3)n2)cc1	i	1	4	-5	4	0	nt	nt	nt	nt
C[C@H](NC(=O)c1ccc(C(C)(C)C)cc1)C(=O)N1CCN(C/C=C/c2ccccc2)CC1	nt	0	nt	13	-1	0.9*	92	0	94	0
CCCOc1ccc(-c2c(C(=O)N/N=C/c3ccccc3)nnn2-c2nonc2N)cc1	i	0	-2	5	1	0	113	0	101	0
O=C(O)/C=C\C(=O)Nc1ccc(N2CCN(c3ccc(Cl)c(Cl)c3)CC2)cc1	i	0	16	5	-1	0	nt	nt	nt	nt
CCOC(=O)C1CCN(Cc2ccc(F)c(F)c2)CC1	i	1	0	-4	0	0	nt	nt	nt	nt
COc1ccc(-c2cc(C(=O)Nc3cc(S(=O)(=O)N4CCOCC4)ccc3N3CCOCC3)c3ccccc3n2)cc1	i	1	-5	2	-15	0.8*	113	0	125	0
CN(C)C(=O)CSc1nc2ccc(N3C(=O)c4ccccc4C3=O)cc2s1	i	3	-6	4	2	0.7*	90	0	100	0
Cn1cc([N+](=O)[O-])c(C(=O)Nc2ccn(C34CC5CC(CC(C5)C3)C4)n2)n1	i	4	-17	-3	-2	16*	114	0	102	0
Cc1ccc2sc(N(CCCN(C)C)C(=O)c3ccc(Br)s3)nc2c1C	i	0	-26	13	19	0.9*	104	0	280*	0
O=[N+]([O-])c1cc(Cl)cc(/C=N/NC(=S)Nc2ccc(S(=O)(=O)N3CCOCC3)cc2)c1O	nt	0	9	8	24	0	nt	nt	nt	nt
CCOC(=O)C1CCN(C(=O)C2CC(=O)N(c3ccc4c(c3)OCCO4)C2)CC1 (centres undefined)	i	0	-12	1	3	0	nt	nt	nt	nt
COc1ccc(OC)c2c1C(=O)C(Cl)=C(Cl)C2=O	i	3	1	-6	-6	1.5*	123	1	246*	1

Screening data: PubChem BioAssay, several laboratories
